eIF4H inh – inhibitors of RNA binding by human eIF4H. Q15056. eIF4H fluorescence polarization binding assay. inhibition, % at 35 µM. actives 0.94% (n = 290,000);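 note: calls also rest on retests at 20 µM and on dose response follow-up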
PABP FP inh – blocks human PABP binding to poly(A) RNA; fluorescence polarization; inhibition, % at 35 µM; actives 1% (n = 290,000); P11940;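 note: calls also rest on retests at 20 µM and on dose response follow-up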
PERK inhibitor – human PERK inhibition, primary cell-based screen | Q9NZJ5 | CHO PERK-DD fusion, SEAP luminescence translation reporter | inhibition, % at 5.6 µM | actives 0.17% (n = 220,000) | AID 1416;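 active = inhibition above the mean inhibition of all tested compounds plus 3 SD, set separately per screening campaign, cut at about 2.9% in these data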;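 note: PERK kinase domain activated by AP20187 dimerizer at 100 nM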
MLLE-PAM2 inh – blocks PAM2 peptide binding to the PABP1 MLLE domain; P11940; GST-MLLE / FITC-PAM2 fluorescence polarization; inhibition, % at 20 µM; actives 0.36% (n = 360,000); in the data active = inhibition above about 35%, passing the limit was not always enough
GRK2 aptamer HTS – blocks RNA aptamer binding to human GRK2 | P25098 | bead flow cytometry, FAM-aptamer displacement from GRK2 | inhibition of aptamer binding, % at 10 µM | actives 0.59% (n = 330,000);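 active = inhibition of aptamer binding above 40%, roughly 3 SD of noise, on plates passing a quality check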;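 note: median bead fluorescence of bound FAM aptamer so fluorescent compounds give negative values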
GRK2 CP1 – human GRK2 inhibition confirmation, cherry pick 1; shares compounds with GRK2 aptamer HTS; bead-bound GRK2, FAM-aptamer displacement, flow cytometry; aptamer displacement, % at 10 µM; actives 4% (n = 2,000); AID 504451;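 active = aptamer displacement above 40%, near three times the noise of non-fluorescent compounds, on plates passing quality checks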;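 note: negative values mostly reflect intrinsic compound fluorescence rather than true enhancement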
Aptamer quench – fluorescent aptamer quenching in GRK2 counter-screen dose response | fluorescence change (kMESF span), kMESF (test concentration not listed) | Fluorescent RNA aptamer beads, flow cytometry; active compounds read high | shares compounds with GRK2 aptamer HTS | 110 tested, under 10 active;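 active = compounds whose bead fluorescence drops by more than 37 kMESF across the dose range, marking them as dye quenchers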
FAM quench CP1 – aptamer fluorescence quenching in GRK2 counter-screen; AID 504580; Carboxyfluorescein RNA aptamer on beads, flow cytometry quenching; active compounds read low; shares compounds with GRK2 aptamer HTS; 2,000 tested, under 10 active; fluorescence response (% of DMSO), % at 10 µM;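 active = compounds that quench the bead-bound fluorescent RNA probe, cutting fluorescence to under half of the solvent control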;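 note: counterscreen run without GRK2 so only probe quenching by compound is measured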
GRK2 CP2 – confirmation of human GRK2 inhibitors binding RNA aptamer site. shares compounds with GRK2 aptamer HTS. bead-bound GRK2, FAM-aptamer displacement, flow cytometry. inhibition of aptamer binding, % at 10 µM. 360 tested, under 10 active;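 active = inhibition of aptamer binding above 40%, about triple the noise seen with nonglowing compounds, on plates passing quality control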;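 note: negative values mostly come from compounds that fluoresce themselves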
FAM quench CP2 – aptamer fluorescence quenching in GRK2 counter-screen; shares compounds with GRK2 aptamer HTS; carboxyfluorescein RNA aptamer beads, flow cytometry quenching; active compounds read low; fluorescence response vs DMSO, % at 10 µM; 360 tested, under 10 active; AID 588494;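 active = response vs DMSO under 50%, meaning signal dropped by over half, treated as fluorescence quencher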;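 note: labelled aptamer on streptavidin beads without GRK2 as a quench counter-screen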
Numbers stand for hits; n = inactive; x = no result shown. Most compounds without a hit are left out; they make up all but 1.9% or so of the library. Unless noted, the rule behind the calls is not given here.

SMILES | eIF4H inh | PABP FP inh | PERK inhibitor | MLLE-PAM2 inh | GRK2 aptamer HTS | GRK2 CP1 | FAM quench CP1 | others
CN=c1scc(-c2ccc([N+](=O)[O-])cc2)n1/N=C/c1ccco1 | n | n | n | n | n | x | x
COc1ccc(CNC(=O)CN2C(=O)NC(C)(c3ccc(Cl)cc3)C2=O)cc1 (stereo not drawn) | n | n | x | n | 54 | n | n
CCOc1cc(NC(=S)NCCc2ccccc2)c(OCC)cc1NC(C)=O | n | n | n | n | n | x | x
Cc1ccc(S(=O)(=O)N2CCOC2CNC(=O)C(=O)NCc2ccccn2)cc1 (stereo not drawn) | n | n | x | n | n | x | x
Cc1coc2c(C)c3oc(=O)c(CCC(=O)NCCCN4CCOCC4)c(C)c3cc12 | n | n | x | n | n | n | n
O=C(O)C1OCC2(CO1)COC(C(=O)O)OC2 (stereo not drawn) | x | x | x | n | x | x | x
O=C(NCc1ccccc1CN1CCCC1)c1ccc(Cl)c(S(=O)(=O)N2CCCC2)c1 | x | x | x | n | x | x | x
O=C(CCS(=O)(=O)c1ccc(Br)s1)N1CCc2ccccc21 | n | n | n | n | n | n | n | Aptamer quench=n
CC(=O)Nc1ccc(S(=O)(=O)NNC(=O)c2cccc(Cl)c2)cc1 | n | n | n | n | 92 | n | n
CC1CCC(NC(=O)c2cccc(S(=O)(=O)N3CCN(c4ccccc4)CC3)c2)CC1 (stereo not drawn) | x | x | x | n | n | x | x
CCOc1ccc(NS(=O)(=O)c2cccc(C(=O)N3CCN(C/C=C/c4ccccc4)CC3)c2)cc1 | x | x | x | n | x | x | x
Cc1ccc(S(=O)(=O)Nc2ccc3c(c2)OCCO3)cc1 | n | n | n | n | n | x | x
COc1cc(CCC(=O)NCc2ccc(F)cc2)cc(OC)c1OC | n | n | x | n | n | n | n
CC(=O)NC(=Cc1ccccc1)C(=O)N1CCCC1C(=O)O (stereo not drawn) | x | x | x | n | x | x | x
C[C@H](NC(=O)c1[nH]cnc1C(=O)Nc1ccc(Cl)cc1)c1ccccc1 | x | x | x | n | n | x | x
O=C(CN1C(=O)NC(Cc2ccccc2)C1=O)Nc1ccccc1F (stereo not drawn) | x | x | x | n | 44 | x | x | GRK2 CP2=n;FAM quench CP2=n
O=C1C2C(c3cccc(/C=C/c4ccccc4)c3)CC=CC2C(c2ccc(C(F)(F)F)cc2)N1Cc1ccccc1 (stereo not drawn) | n | n | x | n | n | n | n
COc1ccc(NS(=O)(=O)c2cccc(C(=O)NNC(=O)c3ccc(O)c(Cl)c3)c2)cc1 | x | x | x | n | n | x | x
COc1cc(S(=O)(=O)n2cnc3ccccc32)ccc1Br | n | n | x | n | 62 | n | n
C/C(Cn1nnc2ccccc21)=N\NC(=O)c1cccc(Br)c1 | n | n | n | n | n | x | x
CC(C)CCNC(=O)CCn1c(=S)oc2ccccc21 | n | n | n | n | 43 | n | n
CC1(c2ccc3ccccc3c2)NC(=O)N(CC(=O)O)C1=O (stereo not drawn) | n | n | x | n | 47 | n | n
COc1ccccc1-c1cc(C(F)(F)F)nc(S(=O)(=O)CCCC(=O)NCc2ccc(F)cc2)n1 | n | n | n | n | 48 | n | n | GRK2 CP2=n;FAM quench CP2=n
O=C(Nc1cccc(Cl)c1)c1ccncc1 | n | n | n | n | n | x | x
COCCCn1c(SCC(=O)N(C)C)nnc1-c1ccccc1 | n | n | n | n | 99 | n | n
CC1CCN(CCCNC(=O)c2coc3nc4ccccc4nc23)CC1 | n | n | n | n | n | x | x
CC(=O)c1c(N2CCN(C)CC2)nc(=S)n(Cc2ccccc2)c1C | n | n | n | n | n | x | x
COc1ccc(OC)c(NC(=O)COC(=O)CCc2ccc(S(=O)(=O)N3CCOCC3)cc2)c1 | x | x | x | n | n | x | x

Assay outcomes as filed in PubChem.
